GC-A act: GC-A stimulated cGMP production enhancers – HEK293 GC-A cells, cGMP TR-FRET, EC30 ANP, primary screen; Atrial natriuretic peptide receptor 1 (Homo sapiens), P16066; 0% at EC30 ANP, 100% saturating ANP; activation, % at 10 µM; 370,000 compounds, 0.14% hits; in the data active = activation above about 40%
ADAM10 inh: human ADAM10 inhibitors, primary screen, biochemical, QFRET, HTS; Disintegrin and metalloproteinase domain-containing protein 10 (Homo sapiens), O14672; recombinant ADAM10, EDANS/DABCYL FRET peptide cleavage, 3 h; inhibition, % at 7 µM; 370,000 compounds, 0.62% hits; AID 720582, 2013;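 active = inhibition above a per-campaign cutoff equal to the mean of compounds falling between control-based bounds plus 3 SD, cut at about 20% in these data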
Target sequence (O14672 214-748 limits assumed): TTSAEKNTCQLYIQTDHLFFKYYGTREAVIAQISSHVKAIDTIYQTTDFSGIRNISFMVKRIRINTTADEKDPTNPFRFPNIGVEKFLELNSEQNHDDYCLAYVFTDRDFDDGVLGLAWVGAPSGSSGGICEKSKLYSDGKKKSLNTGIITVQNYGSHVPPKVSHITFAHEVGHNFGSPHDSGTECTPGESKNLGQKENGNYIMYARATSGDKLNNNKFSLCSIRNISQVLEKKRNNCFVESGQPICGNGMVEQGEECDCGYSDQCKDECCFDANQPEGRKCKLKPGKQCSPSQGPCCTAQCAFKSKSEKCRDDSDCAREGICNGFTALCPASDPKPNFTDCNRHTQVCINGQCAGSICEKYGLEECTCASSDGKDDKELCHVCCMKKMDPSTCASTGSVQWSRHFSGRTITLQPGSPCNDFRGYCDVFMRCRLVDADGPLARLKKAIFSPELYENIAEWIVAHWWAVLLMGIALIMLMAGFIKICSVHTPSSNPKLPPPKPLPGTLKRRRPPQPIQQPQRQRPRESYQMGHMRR
KLK7 zymogen act: proKLK7 zymogen activators, primary screen, biochemical, fluorescence intensity | Kallikrein-7 (Homo sapiens), P49862 | purified proKLK7, EDANS-DABCYL substrate fluorescence; 100% is mature enzyme control, 0% vehicle | activation, % at 7 µM | 370,000 compounds, 0.9% hits | AID 652039, 2013;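 active = activation above the mean of all tested compounds plus 3 SD, computed per campaign excluding outliers beyond control limits, cut at about 13% in these data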
NPR2 activator: human GC-B receptor activators, primary screen, HEK293 GC-B cells, cGMP TR-FRET, EC30 CNP | Atrial natriuretic peptide receptor 2 (Homo sapiens), P20594 | 0% at EC30 CNP, 100% saturating CNP | activation, % at 10 µM | 370,000 compounds, 0.11% hits;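 active = activation at 10 µM reaching about 35% in either raw or pattern-adjusted values, limit read from the data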
ADAM17 inh: ADAM17 inhibitors, primary screen, biochemical, QFRET. recombinant ADAM17, EDANS/DABCYL FRET peptide cleavage. inhibition, % at 6.95 µM. 370,000 compounds, 0.83% hits;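 active = inhibition above the mean of compounds lying between control limits plus 3 SD, set per campaign, cut at about 8.5% in these data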
KLK7 act conf: proKLK7 zymogen activators, confirmation, biochemical, fluorescence intensity, triplicate. 3,200 compounds, 68% hits. activation, % at 7 µM. purified proKLK7, EDANS-DABCYL substrate fluorescence; scaled: vehicle 0, mature enzyme 100. AID 686949, 2013. shares compounds with KLK7 zymogen act;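 active = activation, as change over the incubation, above the mean of all tested compounds plus 3 SD, cut at about 13% in these data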
EDANS-DABCYL int: EDANS-DABCYL substrate optical interference, artefact control for kallikrein-7 zymogen activator project, biochemical, fluorescence intensity, high throughput; shares compounds with KLK7 zymogen act; AID 686952, 2013; no enzyme, 4 h; solvent 0%, active enzyme control 100%; 3,200 compounds, 80% hits; activation, % at 7 µM;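 active = activation above the all-compound mean plus 3 SD, ignoring values outside control-based bounds, cut at about 4.8% in these data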;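 also: value is the 4 h activation minus the activation read at time zero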
Hits are given with their value. This is a sample that favours compounds with a hit; in the whole collection about 2.2% have one here.

Screening C[C@H](O)[C@@H]1CN2CCc3ccc(N4CCOCC4)cc3[C@@H]2C[C@@H]1N(C)CC1CCCCC1 returned GC-A act inactive, ADAM10 inh inactive, KLK7 zymogen act inactive, NPR2 activator inactive and ADAM17 inh inactive.
`c1ccc(Cn2c(-c3cncs3)nc3ccccc32)cc1` gave GC-A act inactive, ADAM10 inh inactive, KLK7 zymogen act inactive, NPR2 activator inactive and ADAM17 inh inactive.
`Cc1ccc(O)c(CNCCNCc2cc(C)ccc2O)c1` gave GC-A act inactive, ADAM10 inh inactive, KLK7 zymogen act inactive, NPR2 activator inactive and ADAM17 inh inactive.
COc1cc2c(cc1OC)C(=O)CCS2 was read as GC-A act inactive, ADAM10 inh inactive, KLK7 zymogen act 14, NPR2 activator inactive, ADAM17 inh inactive, KLK7 act conf 16 and EDANS-DABCYL int 22.
For CCCCN(CC)CCNC(=O)c1cc2c(=O)[nH]c3ccc(C)cc3c2s1 the results were GC-A act inactive, ADAM10 inh inactive, KLK7 zymogen act 16, NPR2 activator inactive, ADAM17 inh inactive, KLK7 act conf inactive and EDANS-DABCYL int inactive.
Screening O=S1(=O)c2ccc(N3CCN(Cc4ccccc4F)CC3)cc2Oc2ccccc2CN1Cc1cn(Cc2ccc(C(F)(F)F)cc2)nn1 returned GC-A act inactive, ADAM10 inh inactive, KLK7 zymogen act inactive, NPR2 activator inactive and ADAM17 inh inactive.
`CC(=O)OCCc1c2ccccc2c(CCCN(C)C)c2ccccc12` gave GC-A act inactive, ADAM10 inh inactive, KLK7 zymogen act 16, NPR2 activator inactive, ADAM17 inh inactive, KLK7 act conf inactive and EDANS-DABCYL int inactive.
For CCC(C)Nc1nc(Cl)nc(N(C#N)CN2C(=O)c3ccccc3S2(=O)=O)n1 (configuration not stated) the results were GC-A act inactive, ADAM10 inh inactive, KLK7 zymogen act inactive, NPR2 activator inactive and ADAM17 inh inactive.
Screening Cc1ccc(N=C2NC(=O)/C(=C/c3cccnc3)S2)c(C)c1 returned GC-A act inactive, ADAM10 inh inactive, KLK7 zymogen act inactive, NPR2 activator inactive and ADAM17 inh inactive.
CC[C@@H](CCCCCCCn1ccc2ccccc21)CCC(=O)N(c1ccccc1)c1ccccc1 was read as GC-A act inactive, ADAM10 inh inactive, KLK7 zymogen act inactive, NPR2 activator inactive and ADAM17 inh inactive.
`CSc1ccc(/C=C/C(=O)c2c(O)cc(C)oc2=O)cc1` gave GC-A act inactive, ADAM10 inh inactive, KLK7 zymogen act 14, NPR2 activator inactive, ADAM17 inh inactive, KLK7 act conf inactive and EDANS-DABCYL int inactive.
`CCCCCNc1nc(NCCCO)c(C#N)c2c1CN(C)CC2` gave GC-A act inactive, ADAM10 inh inactive, KLK7 zymogen act 20, NPR2 activator inactive, ADAM17 inh inactive, KLK7 act conf 17 and EDANS-DABCYL int 23.
Screening CC1(C)Cc2ccccc2-c2nc(NCCCO)[nH]c(=O)c21 returned GC-A act inactive, ADAM10 inh inactive, KLK7 zymogen act 39.2, NPR2 activator inactive, ADAM17 inh inactive, KLK7 act conf inactive and EDANS-DABCYL int inactive.
`S=c1[nH]nc(-c2cc3c(s2)-c2ccccc2CC3)o1` gave GC-A act inactive, ADAM10 inh inactive, KLK7 zymogen act 38.8, NPR2 activator inactive, ADAM17 inh inactive, KLK7 act conf 70.0 and EDANS-DABCYL int 69.6.
`CCOC(=O)C1(Cc2ccccc2)CCN(Cc2ccc(C(F)(F)F)cc2)CC1` gave GC-A act inactive, ADAM10 inh inactive, KLK7 zymogen act inactive, NPR2 activator inactive and ADAM17 inh inactive.
Screening CCn1c2ccccc2c2cc(C=NNC(=O)CSc3nc4ccccc4c(=O)n3-c3ccccc3)ccc21 returned GC-A act inactive, ADAM10 inh inactive, KLK7 zymogen act inactive, NPR2 activator inactive and ADAM17 inh inactive.
Screening CC1CN(Cc2c(O)ccc3c(=O)c(-c4ccccc4Cl)coc23)CC(C)O1 (configuration not stated) returned GC-A act inactive, ADAM10 inh inactive, KLK7 zymogen act 90, NPR2 activator inactive, ADAM17 inh inactive, KLK7 act conf 26 and EDANS-DABCYL int 30.
For CCOC(=O)C1=NN(c2ccccc2)C2C(=O)N(c3ccccc3OC)C(=O)C12 (configuration not stated) the results were GC-A act inactive, ADAM10 inh inactive, KLK7 zymogen act 19, NPR2 activator inactive, ADAM17 inh inactive, KLK7 act conf inactive and EDANS-DABCYL int inactive.
Screening COC(=O)C1=CN(c2ccc(F)cc2)C(N)=C(C#N)C1c1cccc(F)c1 (configuration not stated) returned GC-A act inactive, ADAM10 inh inactive, KLK7 zymogen act inactive, NPR2 activator inactive and ADAM17 inh inactive.
`CCCc1cc(=O)oc2cc(OC(=O)CN3C(=O)NC4(CCCC4)C3=O)ccc12` gave GC-A act inactive, ADAM10 inh inactive, KLK7 zymogen act 61.8, NPR2 activator inactive, ADAM17 inh inactive, KLK7 act conf 223.9 and EDANS-DABCYL int 192.8.
`CCN(CC(=O)NCc1cccs1)C(=O)/C=C/c1cc(OC)ccc1OC` gave GC-A act inactive, ADAM10 inh inactive, KLK7 zymogen act 67, NPR2 activator inactive, ADAM17 inh inactive, KLK7 act conf 71 and EDANS-DABCYL int 71.
Screening COc1ccc(-c2cn3cccnc3n2)cc1Br returned GC-A act inactive, ADAM10 inh inactive, KLK7 zymogen act 31.8, NPR2 activator inactive, ADAM17 inh inactive, KLK7 act conf 78.8 and EDANS-DABCYL int 75.3.
CCCCOc1ccc(C(=O)NC2CCCCN(Cc3cccc(C(F)(F)F)c3)C2=O)cc1 (configuration not stated) was read as GC-A act inactive, ADAM10 inh inactive, KLK7 zymogen act inactive, NPR2 activator inactive and ADAM17 inh inactive.
CNS(=O)(=O)c1ccc2c3c(cccc13)C(=O)N2 was read as GC-A act inactive, ADAM10 inh inactive, KLK7 zymogen act 49, NPR2 activator inactive, ADAM17 inh inactive, KLK7 act conf 61 and EDANS-DABCYL int 72.

Compound activity deposited in PubChem BioAssay by several laboratories.
